Rows were chosen to be rich in hits. Some 12% of all compounds tested hit in one or more screens of this group.
Sfp PPTase inh – blocks B. subtilis Sfp PPTase activity | AID 1490 | Biochemical Sfp PPTase activity, qHTS | Potency, µM, inactives show largest response in the series, negative = inhibition, hits mostly inhibitors | Q9F4F7 | 310,000 tested, 3.5% active;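 further: the enzyme is Sfp with the accession as filed and its product quenches rhodamine fluorescence; 0% = enzyme reaction without inhibitor and -100% = no enzyme wells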
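Compounds were incubated with enzyme (final 15 nM) for 15 min at room temperature before substrate addition started the reaction. Fluorescence at 525 nm excitation, 598 nm emission was recorded immediately and after 30 minutes.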
HP1b chromo inh – HP1-beta chromodomain-methylated histone interaction inhibition; AlphaScreen HP1-beta / biotin-H3K9me3 peptide binding; Potency, µM (doses to about 114 µM), without a hit: top-dose activity change, negative = inhibition, actives largely listed as inhibitors; 390,000 tested, 0.56% active; AID 540317; further: nearly all actives have a fitted effect of over 70% in size
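Compound inhibition of the preformed complex between 50 nM HP1-beta and 50 nM biotinylated H3K9me3 peptide was read by AlphaScreen. Buffer was PBS pH 7.4 with 0.01% Tween-20. Incubations ran 30 min at room temperature, with 10 ug/mL donor/acceptor beads.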
JMJD2A Tudor inh – JMJD2A Tudor domain (human) inhibition; O75164; AlphaScreen JMJD2A-Tudor / H3K4me3 peptide binding; Potency, µM (top dose mostly 114 µM), for the others: top-dose activity change, negative = inhibition, actives largely listed as inhibitors; 390,000 tested, 4.4% active; AID 504339; further: on the % scale 0 is the no-effect control and ±100 the full control effect; nearly all actives have a fitted effect of over 50% in size
TDP1 block – TDP1 (human) enzyme inhibition. 350,000 tested, 0.28% active. Q9NUW8. recombinant TDP1, AlphaScreen DNA substrate cleavage. AID 485290. Potency, µM (highest dose often 130 µM), for inactives: at the top dose activity change, negative = inhibition, hits mostly inhibitors; further: on the % scale 0 is the no-effect control and ±100 the full control effect; nearly all actives have a fitted effect of over 40% in size
Target sequence (Q9NUW8 whole entry, looked up): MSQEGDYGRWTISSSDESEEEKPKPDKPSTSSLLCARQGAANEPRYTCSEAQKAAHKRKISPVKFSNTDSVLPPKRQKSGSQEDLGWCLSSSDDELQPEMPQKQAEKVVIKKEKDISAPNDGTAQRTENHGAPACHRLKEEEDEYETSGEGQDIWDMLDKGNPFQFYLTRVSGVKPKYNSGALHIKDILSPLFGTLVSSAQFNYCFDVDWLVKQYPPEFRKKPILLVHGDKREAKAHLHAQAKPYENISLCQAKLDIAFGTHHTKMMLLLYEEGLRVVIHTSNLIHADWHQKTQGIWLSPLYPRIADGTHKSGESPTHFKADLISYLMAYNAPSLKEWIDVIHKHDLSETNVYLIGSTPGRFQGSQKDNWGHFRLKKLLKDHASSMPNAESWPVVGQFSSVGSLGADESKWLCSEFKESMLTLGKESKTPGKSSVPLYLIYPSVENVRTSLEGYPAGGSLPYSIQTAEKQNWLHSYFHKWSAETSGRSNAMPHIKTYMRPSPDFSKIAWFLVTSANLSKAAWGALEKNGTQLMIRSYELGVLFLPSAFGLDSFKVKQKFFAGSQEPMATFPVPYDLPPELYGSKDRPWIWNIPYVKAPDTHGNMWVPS
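Enzyme-compound mixtures sat 15 min at room temperature, followed by a 5 min reaction with 15 nM final substrate and 10 min with AlphaScreen beads. Recombinant human Tdp1 was used at 1 nM final.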
BAZ2B inh – inhibitors of human BAZ2B bromodomain; 360,000 tested, 4.4% active; AID 504333; Potency, µM (series often up to 114 µM), for the others: top-dose activity change, negative = inhibition, most hits filed as inhibitors; AlphaScreen BAZ2B-H3K14Ac peptide displacement; Q9UIF8; further: on the % scale 0 is the no-effect control and ±100 the full control effect; nearly all actives have a fitted effect of over 60% in size
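BAZ2B 50 nM plus b-H3(5-23)K14Ac 50 nM, PBS pH 7.4/0.01% Tween-20, 30 min RT; compound added (max 110 uM), 30 min RT; streptavidin donor/Ni-chelate acceptor beads 10 ug/mL final, 20 min dark; AlphaScreen read.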
G9a inh – blocks human histone lysine methyltransferase G9a | G9a H3K9 monomethylation, AlphaScreen, 2 h | Potency, µM (doses to about 102 µM), for the others: top-dose activity, negative = inhibition, actives largely listed as inhibitors | 350,000 tested, 8.8% active; further: on the % scale 0 is the no-effect control and ±100 the full control effect; nearly all actives have a fitted effect of over 75% in size
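Signal arises when biotinylated H3K9 peptide, once monomethylated, bridges streptavidin donor and antibody-captured acceptor beads. Enzyme at 20 nM was preincubated 15 min with test compounds; peptide 500 nM and SAM 20 uM then reacted for 2 h.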
* hit, by the source's call; [ ] = remark or other dose. The call rests on the fitted dose curve; in most records, active means well fitted curve in the direction sought with a large enough effect; inconclusive means small, poorly fitted or top-dose-only effect, or another doubt; inactive means no such curve, though single readings can be large; an effect the other way counts as inactive or inconclusive. Potency means the concentration at half of the fitted maximal effect.

What do the screens show for `COCc1c(C(=O)Nc2cccc(S(=O)(=O)N3CCCCC3)c2)oc2ccccc12`?
HP1b chromo inh: 26.0%; JMJD2A Tudor inh: -22.6%; TDP1 block: -1.1%

How did Cc1nc(C(=O)O)cc2c1[nH]c1ccccc12 do in these assays?
HP1b chromo inh: 67.0%; JMJD2A Tudor inh: 79.4µM*; BAZ2B inh: 50.1µM*; G9a inh: 12.0%[12.7 µM]

What do the screens show for `O=C(NC(Cc1ccccc1)C(=O)O)/C(=C/c1ccc([N+](=O)[O-])cc1)NC(=O)c1ccccc1` (configuration not stated)?
Sfp PPTase inh: 14.8%; HP1b chromo inh: 35.1%; JMJD2A Tudor inh: -16.8%; TDP1 block: 10.4%; BAZ2B inh: -20.7%; G9a inh: -15.2%

What do the screens show for `CCN(CC)C(=O)CSc1nc2c(sc(=S)n2-c2ccccc2)c(=O)n1-c1ccc(OC)cc1OC`?
Sfp PPTase inh: 22.4µM*; HP1b chromo inh: inconclusive; JMJD2A Tudor inh: inconclusive; BAZ2B inh: -16.2%; G9a inh: 2µM*

What do the screens show for `Oc1ccc(C2C(c3ccccc3)=NN=C(c3ccccc3F)N2O)c(O)c1` (configuration not stated)?
Sfp PPTase inh: -7.1%; HP1b chromo inh: -16.4%; JMJD2A Tudor inh: -31.1%; TDP1 block: 3.8%; BAZ2B inh: inconclusive; G9a inh: 50.1µM*

What do the screens show for `CSc1nc2nc3c(cc2c(=O)n1-c1ccc(C)cc1)COC(C)(C)C3`?
Sfp PPTase inh: -6.4%; HP1b chromo inh: 23.1%; JMJD2A Tudor inh: -17.1%; TDP1 block: 4.2%; BAZ2B inh: -1.1%; G9a inh: inconclusive

How did CCCc1nnc(NC(=O)Cn2c(=O)oc3ccccc32)s1 do in these assays?
Sfp PPTase inh: inconclusive; HP1b chromo inh: -25.1%; JMJD2A Tudor inh: 1.7%; TDP1 block: 1.1%; BAZ2B inh: 0.7%; G9a inh: inconclusive

How did C=CC(COCc1ccccc1)N([C@@H](Cc1ccccc1)C(=O)OC)S(=O)(=O)c1ccccc1Br (some centres not stated) do in these assays?
HP1b chromo inh: 74.8%; JMJD2A Tudor inh: 15.0%; TDP1 block: -1.1%

What do the screens show for `COc1cccc(/C=N/Nc2ccnc(=O)[nH]2)c1O`?
Sfp PPTase inh: 15.1%; HP1b chromo inh: 46.6%; JMJD2A Tudor inh: inconclusive; BAZ2B inh: 50.1µM*; G9a inh: 15.4%

What do the screens show for `CCc1ccc(-n2cccc2/C=C2/C(=N)N3C(=NC2=O)SN=C3S(C)(=O)=O)cc1`?
Sfp PPTase inh: 0.6%; HP1b chromo inh: -3.2%; JMJD2A Tudor inh: 56.2µM*; TDP1 block: 3.6%; BAZ2B inh: 39.8µM*; G9a inh: 44.7µM*

How did CNc1nc(-c2ccccc2)[n+](-c2ccc(C)cc2)s1 do in these assays?
Sfp PPTase inh: 3.16µM*; HP1b chromo inh: 11.2µM*; JMJD2A Tudor inh: 20µM*; TDP1 block: -2.7%; BAZ2B inh: 7.94µM*; G9a inh: 1.41µM*

Results for COc1ccc(-n2nc([N+](=O)[O-])c(=NCCC3=CCCCC3)n2O)cc1 ?
Sfp PPTase inh: -5.7%; HP1b chromo inh: 44.7µM*; JMJD2A Tudor inh: 39.8µM*; TDP1 block: 9.2%; BAZ2B inh: 20µM*; G9a inh: 31.6µM*

How did OC1(c2ccccc2)CN(c2ccccc2)C2=[N+]1CCS2 (configuration not stated) do in these assays?
Sfp PPTase inh: 5.3%; HP1b chromo inh: 0.8%; JMJD2A Tudor inh: -20.1%; TDP1 block: 6.9%; BAZ2B inh: 39.8µM*; G9a inh: -23.4%[59 µM]

How did Cc1ccc(-c2cc(C(=O)NCCN3CCOCC3)c3ccccc3n2)o1 do in these assays?
Sfp PPTase inh: -20.0%; HP1b chromo inh: 40.3%; JMJD2A Tudor inh: -6.8%; TDP1 block: 2.4%; BAZ2B inh: -13.8%; G9a inh: 28.2µM*

Results for C=CCn1c(O)c(C2=c3ccccc3=NC2=O)c2ccccc21 ?
Sfp PPTase inh: 44.7µM*; HP1b chromo inh: inconclusive; JMJD2A Tudor inh: 10µM*; BAZ2B inh: 6.31µM*; G9a inh: 6.31µM*

Results for COC(=O)c1ccc(N2CCOCC2)c(F)c1 ?
Sfp PPTase inh: 14.2%; HP1b chromo inh: 18.9%; JMJD2A Tudor inh: -4.1%; TDP1 block: 4.0%; BAZ2B inh: 9.8%; G9a inh: 23.5%

Bioassay records from PubChem BioAssay.
